# Data reported in publication PMC5540273 (PLoS ONE, 2017).
# Test system: T1, JNK3
# T1 construct: gene MAPK10
# Details: concentration: 1 μM, replicates: in singlicate; n = 1
# 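Note: KINOMEscan kinase panel screen.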
row,Compound,%Inh [%]
1,N#Cc1ccc(-c2cc(-c3c[nH]nc3-c3ccccn3)ccn2)cc1 [GW693028],69
2,CCc1ccnc(/C=C/c2n[nH]c3cc(Sc4ccccc4C(=O)NC)ccc23)c1,0
3,Cc1cccc(-c2nc(Nc3ccc4ncsc4c3)c3ccccc3n2)n1 [GW867588],0
4,O=C1NC(=O)C(N2CCc3ccccc32)=C1c1cccc(Cl)c1 [SB-408010],29
5,NS(=O)(=O)c1cccc(-c2ccc3ncc(N4CCOCC4)nc3c2)c1 [GSK1535721],0
6,CN1c2ccc(CNc3ccc(F)cc3)cc2-c2c(cnn2C)S1(=O)=O,0
7,Cn1ccc2ncnc(Oc3ccc(NC(=O)Nc4ccncc4)c(Cl)c3)c21,0
8,COc1cc(Nc2nccc(N3CCC(NC(=O)c4cccc(NC(C)=O)c4)C3)n2)cc(OC)c1OC (stereo not shown) [GSK1379754],40
9,CSc1ccc(-c2cc3ncnc(SCC(=O)O)c3s2)cc1,0
10,CC(C)(C)n1cnc2c(N)ncnc21 [SKF-97359],2
11,Cc1nnc(-c2ccc(C)c(-c3ccc(C(=O)Nc4ccc(NS(C)(=O)=O)cc4)cc3)c2)o1 [GW702865],0
12,COc1ccc(S(=O)(=O)NC2CCN(c3cc(C)nc(Nc4cccc(C#N)c4)n3)CC2)cc1.O=C(O)C(F)(F)F [GSK1653539],12
13,Cc1c2ccc(N(C)c3ccnc(Nc4cccc(S(N)(=O)=O)c4)n3)cc2nn1Cc1ccccc1.Cl.Cl [GW787226],0
